Sampled rows, rich in hits. Any-hit rate of the full collection: about 5.3%.
PfM18AAP inh: PfM18AAP inhibitors, malaria aminopeptidase, primary screen, biochemical, QFRET, recombinant enzyme; M18 aspartyl aminopeptidase (Plasmodium falciparum 3D7); H-Glu-NHMec fluorogenic cleavage; inhibition, % at 7.35 µM; 1.2% of 290,000 active; AID 1822, 2009;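 active = inhibition above the campaign mean inhibition over all tested compounds plus 3 SD, cut at about 28% in these data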;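 also: 0% = plate median of test compound wells and 100% = 2 mM ZnCl2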
HIF act: HIF pathway transcriptional activators, primary screen, cell-based, U2OS HRE-luciferase, luminescence | 0.32% of 300,000 active | activation, % at 7.5 µM (by protocol) | U2OS HRE-luciferase reporter; normalized: DMSO 0%, desferrioxamine 100%;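 active = mean activation of at least 10% of the iron chelator positive control signal, with at least half of replicates also reaching 10%; inconclusive = mean and replicate majority disagree about reaching 10%; inactive = mean and most replicates under 10%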
Mot1-301 SUMO: yeast Mot1-301 growth rescue at high temperature, primary screen, SUMOylation pathway inhibitor project, S. cerevisiae, ATP luminescence, 38.5C. S. cerevisiae Mot1-301 growth rescue; percent above DMSO median, 100 means doubled. growth rescue, % at 18.8 µM. 1% of 320,000 active;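 active = every valid replicate shows activation above 250% relative to neutral control wells; inactive = the rest, any valid replicate at or below 250%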;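 also: OY570 slx delta 5 strain wells were the positive control but not used for scaling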
ALR H2O2 inh: inhibitors of human ALR sulfhydryl oxidase, primary screen, biochemical, H2O2 detection, HRP-luminol luminescence, single point. FAD-linked sulfhydryl oxidase ALR (Homo sapiens), P55789. purified ALR, DTT oxidation. inhibition, % (test concentration not listed). 3.8% of 290,000 active;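 active = mean replicate inhibition above about 79%, with every replicate also reaching it, limit read from the data; inconclusive = only one of the two criteria met; inactive = mean below limit and not every replicate reaching it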
Target sequence (P55789 whole entry, looked up): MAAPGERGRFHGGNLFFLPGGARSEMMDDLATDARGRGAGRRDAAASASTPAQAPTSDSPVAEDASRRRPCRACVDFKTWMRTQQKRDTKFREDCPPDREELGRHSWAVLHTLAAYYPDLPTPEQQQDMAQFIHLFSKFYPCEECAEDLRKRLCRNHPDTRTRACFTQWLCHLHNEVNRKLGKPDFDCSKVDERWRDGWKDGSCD
* marks the source's active call; other numbers are inactive results; i = inactive; ? = inconclusive; . = not tested or not shown; + = active, no number.

SMILES	PfM18AAP inh	HIF act	Mot1-301 SUMO	ALR H2O2 inh
CC(OC(=O)c1ccc([N+](=O)[O-])s1)C(=O)NC1CCCCC1C (centres undefined)	.	.	-18	.
Cc1[nH]c2ccccc2c1N=Nc1cc(C(=O)O)cc(C(=O)O)c1	-4	-1	-10	59
CC(=O)c1cc(CC=C(C)C)c(O)c(CC=C(C)C)c1O	5	-1	-15	.
CCOC(=O)Cn1nnnc1C(C(C)C)N(Cc1cccs1)Cc1cc2cc(C)ccc2[nH]c1=O (centres undefined)	31*	0	-4	-31
COc1ccc(C(=O)OCC(=O)N2CCN(C(=O)c3ccco3)CC2)cc1OC	.	.	5	-3
O=C(COC(=O)c1ccccc1SCC(=O)N1CCCC1)Nc1ccccc1C(F)(F)F	10	0	-4	-5
COC(=O)c1ccccc1N=Nc1c(N)n[nH]c1N	11	-1	1	91*
Cc1ccc(S(=O)(=O)NCCOC(=O)Nc2sc(=S)n(C)c2C)cc1	-2	-1	63	51
Cc1cc(NC(=S)Nc2ccc(C)c(Cl)c2)n[nH]1	2	5	13	97*
CC(C)(C)c1cc(NCc2ccccn2)n2ncc(-c3ccccc3)c2n1	3	.	-47	.
CC(/C=C1\SC(=O)N(CCCC(=O)O)C1=O)=C\c1ccccc1	1	-7	32	97*
Cc1cc([N+](=O)[O-])ccc1NC(=O)CSc1nncn1-c1ccccn1	-2	0	737*	-15
C#CCOCCOCCOCCNc1nc(N2CCN(C(=O)CCCCCCCCCCNC(=O)Cn3cc(CCCCCN)nn3)CC2)nc(N2CCN(C(=O)CCCCCCCCCCNC(=O)Cn3cc(CCCCCN)nn3)CC2)n1	.	.	-8	-14
N#Cc1ccsc1NC(=O)CSc1ncn[nH]1	27	1	-12	-3
C/C(=N\Nc1cc(N2CCOCC2)ncn1)c1ccccc1	1	3	-3	11
CN1CCN(CCCNC(=O)c2ccc3c(c2)N(Cc2ccccc2)CCS3)CC1	-5	0	-26	99*
CCCn1cnc2c(N)c(C)c(C)cc21	1	0	105	83*
CN(Cc1nccn1C)C(=O)C1CCC(=O)N(Cc2cccc(C(F)(F)F)c2)C1 (centres undefined)	-1	-1	-8	-2
CC(=O)N1NC(=Nc2ccccc2)SC1(C)C	2	0	0	98*
O=C(CSc1nc(-c2ccc(F)cc2)cs1)NCC1CCCO1 (centres undefined)	.	.	9	-8
CCCCOC(=O)Cn1c(-c2ccccc2)nc2ccccc2c1=O	-10	0	553*	-5
COc1ccc(N2CCN(C(C)C(=O)N(C)Cc3ccccc3)CC2)cc1 (centres undefined)	0	-3	-22	96*
Cc1ccc(/C=N/n2cc(-c3ccccc3)[nH]c2=S)s1	53*	4	-12	?
Cc1ccc(/C=C(\C#N)C(=O)NC(C)C)o1	8	0	-8	-1
CC1(C)CC(=O)c2c(oc3ccc(NS(=O)(=O)c4cccc5cccnc45)cc23)C1	5	0	-12	3
SMILES	PfM18AAP inh	HIF act	Mot1-301 SUMO	ALR H2O2 inh
c1ccc(Cn2nnnc2C(c2cccnc2)N2CCN(c3ccccc3)CC2)cc1 (centres undefined)	4	0	145	98*
COc1ccc(CCNC(=O)CC2SC(=NCCC(C)C)NC2=O)cc1OC (centres undefined)	-22	0	-9	-12
CCOc1ccc(C2/C(=C(\O)c3ccc4c(c3)OCCO4)C(=O)C(=O)N2CCN2CCOCC2)cc1OCC (centres undefined)	16	0	-3	0
O=C(Nc1nnc(-c2ccco2)o1)c1ccc(Cl)s1	5	0	-9	96*
COC(C[C@@H](O)[C@@H](C)[C@H](O)COCc1ccccc1)OC	.	0	.	.
Cc1ccccc1C(=O)NC1CCN(CC(=O)Nc2ccc3c(c2)OCO3)CC1	-1	0	5	-10
COc1ccc2nc(NC(=O)c3sc4nc(C)cc(C)c4c3N)sc2c1	2	1	14	3
COCCNC(=O)CSc1ccccc1C(=O)NCC1CCCCC1	5	0	+	-10
Nc1[nH]nc2nc3ccccc3cc12	4	0	35	61
c1ccc(-c2ccc3c(c2)c2c4n3CCN=C4CCC2)cc1	-4	2	129	-23
Cc1ccc2[nH]cc(/C=C/c3cc[n+](C)cc3)c2c1	11	-27	384	98*
Cc1cc(C(=O)NC2CC(C)(C)Cc3c2cnn3-c2cccc(F)c2)n(C)n1 (centres undefined)	-4	1	-16	4
Cc1csc(=Nc2cccnc2)n1CC1CCCCC1	6	.	-11	99*
COc1cccc(NC(=O)CSc2c3c(nc4ccccc24)CCCC3)c1	9	1	2	99*
CCOC(=O)N1CCN(S(=O)(=O)c2ccc(C(=O)NNc3nc4cc(C)cc(C)c4s3)cc2)CC1	15	3	-2	2
CN(C)CCNC(=S)Nc1ccc(-c2nc3ccccc3[nH]2)cc1	10	-2	4	.
CCc1ccc(NC(=O)CSc2nc(=O)n(CCCN(C)C)c3c2CCC3)cc1	.	1	-27	97*
CC(C)(C)C(=O)Nc1ccc(S(=O)(=O)Nc2nccs2)cc1	1	2	173	-1
CN(C)S(=O)(=O)c1ccc(C(=O)Nc2cccnc2)cc1	8	-1	0	.
O=C(O)c1ccccc1/C=N/NC(=S)NCc1ccccc1	-1	0	120	4
COc1ccc(C#Cc2ccc3c(=O)c4ccccc4n(C)c3c2)cc1	-2	0	13	0
COc1ccc(Nc2ccccc2N)cc1	10	1	-3	98*
CCc1nc(SCC(=O)c2ccc(C)c(C)c2)n[nH]1	-7	1	3	93*
O=C(O)[C@@H]1CCCN1C(=O)c1ccccc1N1C(=O)[C@@H]2Cc3c([nH]c4ccccc34)C(c3cccc(Cl)c3)N2C1=O (some centres undefined)	1	0	0	97*
O=C1CC(SCc2nc3ccccc3[nH]2)C(=O)N1c1ccc(F)cc1 (centres undefined)	0	0	-22	32
SMILES	PfM18AAP inh	HIF act	Mot1-301 SUMO	ALR H2O2 inh
CCOC(=O)c1c(C)[nH]c(C)c1C(=O)COC(=O)c1ccc(Cl)c(S(N)(=O)=O)c1	3	0	8	-25
CC1=CC(=NOC(=O)/C=C/c2ccccc2)C=C(C)C1=O	6	-1	-24	59
CCn1cc(Br)c(C(=O)Nc2cccc(SC)c2)n1	9	2	0	99*
COc1ccccc1CNCC(=O)Nc1ccc(N2CCOCC2)cc1	-7	0	11	99*
CC(=O)OCC1(C)CN(c2ccccc2)N(C(C)=O)C1=O (centres undefined)	5	0	133	57
O=S(=O)(c1ccc(Cl)cc1)c1snnc1-c1ccccc1	11	-1	307*	2
